Targets with a hit are over-represented here; the source holds about 7,900 in all. About 0.6% of all pairs of compound and target were hits.
Experiments:
Assay in all cases: log2 fold change, soluble protein after heating vs DMSO (PISA); higher = thermal stabilisation; K562 cells, 10 uM, 30 min; active = over 0.2 and 3.5 SD of the protein, either way, in both replicates (recomputed)
erlotinib = compound: C#Cc1cccc(Nc2ncnc3cc(OCCOC)c(OCCOC)cc23)c1 [erlotinib]
Summary of the method: (§1)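 Soluble protein was quantified by TMTpro 16plex LC-MS/MS after channel sums were equalised. It was obtained as the supernatant after 21,000xg for 90 min from pooled aliquots of K562 cells (2×10^6 cells/mL, 10 μM compound, 30 min) heated for 3 min across 48°C-58°C and extracted in PBS with 0.5% NP-40 at 4°C. Thermal stability values are relative to control samples and come from duplicates. They are given as log2 fold changes.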

[1] = compound: C/C(=N\NC(=O)C1=CC(=CC=C1)S(=O)(=O)N2CCOCC2)/C3=C(C=CC(=C3)Cl)O
Summary of the method: as §1

[2] = compound: C1=CC(=C(C=C1Cl)C2=NC3=NC=CN=C3C(=N2)NC4=CC=NC=C4)F
Summary of the method: as §1

[3] = compound: C1=CC(=CC=C1C2=NC3=C(N2)C=C(C=C3)C(=O)N)OC4=CC=C(C=C4)Cl
Summary of the method: as §1

[4] = compound: C1=CC2=C(C=CC(=C2)/C=C\3/C(=O)NC(=NCC4=CC=CS4)S3)N=C1
Summary of the method: as §1

[5] = compound: C1=CC2=NC=CN=C2C=C1/C=C/3\C(=O)NC(=O)S3
Summary of the method: as §1

[6] = compound: C1=CC=C(C=C1)C2=NC(=C(N2)C3=CC=NC=C3)C4=CC(=C(C=C4)Cl)O
Summary of the method: as §1

[7] = compound: C1=CC=C2C(=C1)C3=NNC4=CC=CC(=C43)C2=O
Summary of the method: as §1

[8] = compound: C1CCN(C1)C(=O)NC2=CC=CC(=C2)NC3=NC=C(C(=N3)NCCC4=CN=CN4)Br
Summary of the method: as §1

[9] = compound: C1CN(CCC1(CC2=CC=C(C=C2)Cl)N)C3=NC=NC4=C3C=CN4
Summary of the method: as §1

IRAK-1-4 Inhibitor I = compound: C1COCCN1CCN2C3=CC=CC=C3N=C2NC(=O)C4=CC(=CC=C4)[N+](=O)[O-] [IRAK-1-4 Inhibitor I]
Summary of the method: as §1

ibrutinib = compound: C=CC(=O)N1CCC[C@@H](n2nc(-c3ccc(Oc4ccccc4)cc3)c3c(N)ncnc32)C1 [ibrutinib]
Summary of the method: as §1

[10] = compound: CC(=O)c1cnc2ccc(-c3cc(Cl)c(O)c(Cl)c3)nc2c1N[C@H]1CC[C@H](CN(C)C)CC1
Summary of the method: as §1

ralimetinib = compound: CC(C)(C)Cn1c(N)nc2ccc(-c3[nH]c(C(C)(C)C)nc3-c3ccc(F)cc3)nc21 [ralimetinib]
Summary of the method: as §1

[11] = compound: CC(C)(O)CC(=O)NCCn1ccc2ncnc(Nc3ccc(Oc4cccc(C(F)(F)F)c4)c(Cl)c3)c21
Summary of the method: as §1

[12] = compound: CC(C)C1=C2N=C(C=C(N2N=C1)NCC3=CC=CC=C3)NCCCCCCN
Summary of the method: as §1

[13] = compound: CC(C)C[C@@H](C=O)NC(=O)[C@H](CC(C)C)NC(=O)[C@H](CC(C)C)NC(=O)OCc1ccccc1
Summary of the method: as §1

pinometostat = compound: CC(C)N(C[C@H]1O[C@@H](n2cnc3c(N)ncnc32)[C@H](O)[C@@H]1O)[C@H]1C[C@@H](CCc2nc3cc(C(C)(C)C)ccc3[nH]2)C1 [pinometostat]
Summary of the method: as §1

[14] = compound: CC1=C(C(CC(=O)N1)C2=CC=C(C=C2)C(F)(F)F)C(=O)NC3=C(C=C4C(=C3)C=NN4)F
Summary of the method: as §1

[15] = compound: CC1=C(C2=C(C=C1)C(=O)C3=CC=CC=C3N2CCCN)C
Summary of the method: as §1

Measured: log2 fold change

CRYM-AS1 (UniProt A6NIL9)
inactive: erlotinib 0.13 | [1] -0.214 | [2] 0.027 | [3] 0.23 | [4] 0.089 | [5] -0.725 | [6] 0.024 | [7] 0.073 | [8] -0.27 | [9] 0.108 | IRAK-1-4 Inhibitor I 0.13 | ibrutinib 0.172 | [10] -0.017 | ralimetinib -0.063 | [11] -0.108 | [12] -0.088 | [13] 0.168 | pinometostat 0.054 | [14] 0.038 | [15] -0.099

CD63 (UniProt P08962)
Sequence of UniProt P08962 (P08962 whole entry, looked up): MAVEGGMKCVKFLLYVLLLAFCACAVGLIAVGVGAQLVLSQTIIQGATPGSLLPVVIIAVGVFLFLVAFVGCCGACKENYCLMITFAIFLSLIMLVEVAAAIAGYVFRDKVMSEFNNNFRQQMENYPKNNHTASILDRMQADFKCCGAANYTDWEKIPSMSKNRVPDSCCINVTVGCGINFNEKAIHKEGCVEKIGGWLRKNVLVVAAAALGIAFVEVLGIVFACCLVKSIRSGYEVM
inactive: erlotinib 0.01 | [1] 0.024 | [2] -0.045 | [3] -0.089 | [4] -0.027 | [5] 0.069 | [6] 0.009 | [7] 0.002 | [8] 0.004 | [9] 0.034 | IRAK-1-4 Inhibitor I 0.022 | ibrutinib 0.036 | [10] 0.032 | ralimetinib 0.047 | [11] 0.006 | [12] 0.081 | [13] 0.056 | pinometostat 0.007 | [14] 0.017 | [15] 0.003

CSTF3 (UniProt Q12996)
Sequence of UniProt Q12996 (Q12996 whole entry, looked up): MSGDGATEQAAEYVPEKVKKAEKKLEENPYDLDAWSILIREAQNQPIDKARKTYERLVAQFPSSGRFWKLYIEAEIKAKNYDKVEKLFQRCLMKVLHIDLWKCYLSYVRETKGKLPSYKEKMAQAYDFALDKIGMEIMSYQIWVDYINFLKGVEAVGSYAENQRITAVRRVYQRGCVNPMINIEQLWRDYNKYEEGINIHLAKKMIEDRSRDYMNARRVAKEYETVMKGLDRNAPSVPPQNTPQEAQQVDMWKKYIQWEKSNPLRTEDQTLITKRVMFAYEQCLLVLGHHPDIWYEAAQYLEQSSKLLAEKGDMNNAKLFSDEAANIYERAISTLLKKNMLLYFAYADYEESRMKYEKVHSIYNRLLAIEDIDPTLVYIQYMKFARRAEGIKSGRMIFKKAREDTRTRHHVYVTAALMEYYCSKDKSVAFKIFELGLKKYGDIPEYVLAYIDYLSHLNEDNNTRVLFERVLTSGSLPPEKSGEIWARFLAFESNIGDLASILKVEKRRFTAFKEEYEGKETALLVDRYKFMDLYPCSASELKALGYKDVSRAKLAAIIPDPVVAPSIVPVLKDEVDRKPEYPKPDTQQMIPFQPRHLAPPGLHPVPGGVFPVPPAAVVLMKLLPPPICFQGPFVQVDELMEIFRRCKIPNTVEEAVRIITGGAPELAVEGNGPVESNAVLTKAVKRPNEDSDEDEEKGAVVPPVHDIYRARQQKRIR
active: [15] 0.262
inactive: erlotinib -0.038 | [1] 0.012 | [2] -0.003 | [3] 0.015 | [4] 0.014 | [5] 0.077 | [6] -0.032 | [7] 0.035 | [8] 0.027 | [9] -0.027 | IRAK-1-4 Inhibitor I 0.087 | ibrutinib 0 | [10] 0.019 | ralimetinib -0.052 | [11] -0.026 | [12] 0.132 | [13] -0.012 | pinometostat 0.021 | [14] -0.018

CHKA (UniProt P35790)
Sequence of UniProt P35790 (P35790 whole entry, looked up): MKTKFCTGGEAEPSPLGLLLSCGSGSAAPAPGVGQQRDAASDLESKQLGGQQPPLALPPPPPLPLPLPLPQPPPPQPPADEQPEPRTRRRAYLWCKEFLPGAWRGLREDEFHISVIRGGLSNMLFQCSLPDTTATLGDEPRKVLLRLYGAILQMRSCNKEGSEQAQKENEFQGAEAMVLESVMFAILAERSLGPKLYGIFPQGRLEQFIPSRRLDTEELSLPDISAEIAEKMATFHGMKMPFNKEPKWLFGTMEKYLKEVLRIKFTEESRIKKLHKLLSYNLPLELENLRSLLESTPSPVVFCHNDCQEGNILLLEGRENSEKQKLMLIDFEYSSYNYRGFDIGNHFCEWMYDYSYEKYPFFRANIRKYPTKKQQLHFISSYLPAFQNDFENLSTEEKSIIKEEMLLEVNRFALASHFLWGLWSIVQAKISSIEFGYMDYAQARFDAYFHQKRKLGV
inactive: erlotinib 0.012 | [1] -0.008 | [2] 0.036 | [3] -0.018 | [4] 0.001 | [5] -0.119 | [6] 0.069 | [7] -0.188 | [8] 0.005 | [9] -0.021 | IRAK-1-4 Inhibitor I -0.034 | ibrutinib 0 | [10] 0.085 | ralimetinib 0.006 | [11] 0.057 | [12] 0.113 | [13] 0.019 | pinometostat 0.088 | [14] -0.061 | [15] 0.079

COX5B (UniProt P10606)
Sequence of UniProt P10606 (P10606 whole entry, looked up): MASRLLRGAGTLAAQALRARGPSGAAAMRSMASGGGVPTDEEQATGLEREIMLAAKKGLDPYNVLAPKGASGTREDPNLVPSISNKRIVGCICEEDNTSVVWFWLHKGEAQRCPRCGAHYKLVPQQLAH
active: [12] 0.428
inactive: erlotinib -0.068 | [1] 0.062 | [2] 0.16 | [3] -0.041 | [4] 0.032 | [5] 0.03 | [6] 0.114 | [7] -0.023 | [8] -0.067 | [9] -0.003 | IRAK-1-4 Inhibitor I 0.008 | ibrutinib -0.012 | [10] -0.079 | ralimetinib 0 | [11] 0.106 | [13] -0.082 | pinometostat -0.071 | [14] 0.003 | [15] 0.204

CHCHD4 isoform 2 (UniProt Q8N4Q1)
Sequence of UniProt Q8N4Q1 (Q8N4Q1 whole entry, looked up): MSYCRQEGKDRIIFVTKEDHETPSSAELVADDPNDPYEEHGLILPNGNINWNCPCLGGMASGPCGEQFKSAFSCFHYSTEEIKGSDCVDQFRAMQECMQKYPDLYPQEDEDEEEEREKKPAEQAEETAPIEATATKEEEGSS
inactive: erlotinib -0.071 | [1] 0.102 | [2] -0.045 | [3] -0.036 | [4] -0.067 | [5] 0.012 | [6] -0.022 | [7] 0.053 | [8] -0.678 | [9] 0.177 | IRAK-1-4 Inhibitor I 0.056 | ibrutinib 0.003 | [10] 0.096 | ralimetinib -0.003 | [11] 0.002 | [12] 0.075 | [13] 0.03 | pinometostat -0.024 | [14] -0.011 | [15] -0.18

COPS8 (UniProt Q99627)
Sequence of UniProt Q99627 (Q99627 whole entry, looked up): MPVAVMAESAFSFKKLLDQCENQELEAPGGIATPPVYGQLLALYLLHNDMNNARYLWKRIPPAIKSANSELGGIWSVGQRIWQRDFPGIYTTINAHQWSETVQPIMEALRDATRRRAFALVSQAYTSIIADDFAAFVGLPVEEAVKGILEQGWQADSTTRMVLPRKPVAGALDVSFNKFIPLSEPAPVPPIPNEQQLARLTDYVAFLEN
inactive: erlotinib 0.033 | [1] 0.032 | [2] -0.005 | [3] -0.002 | [4] 0.081 | [5] 0.008 | [6] 0.012 | [7] -0.042 | [8] -0.04 | [9] 0.015 | IRAK-1-4 Inhibitor I -0.006 | ibrutinib 0.039 | [10] -0.011 | ralimetinib -0.042 | [11] 0.031 | [12] 0.043 | [13] 0.027 | pinometostat -0.021 | [14] -0.006 | [15] 0.13

CAMK2G isoform 6 (UniProt Q13555)
Sequence of UniProt Q13555 (Q13555 whole entry, looked up): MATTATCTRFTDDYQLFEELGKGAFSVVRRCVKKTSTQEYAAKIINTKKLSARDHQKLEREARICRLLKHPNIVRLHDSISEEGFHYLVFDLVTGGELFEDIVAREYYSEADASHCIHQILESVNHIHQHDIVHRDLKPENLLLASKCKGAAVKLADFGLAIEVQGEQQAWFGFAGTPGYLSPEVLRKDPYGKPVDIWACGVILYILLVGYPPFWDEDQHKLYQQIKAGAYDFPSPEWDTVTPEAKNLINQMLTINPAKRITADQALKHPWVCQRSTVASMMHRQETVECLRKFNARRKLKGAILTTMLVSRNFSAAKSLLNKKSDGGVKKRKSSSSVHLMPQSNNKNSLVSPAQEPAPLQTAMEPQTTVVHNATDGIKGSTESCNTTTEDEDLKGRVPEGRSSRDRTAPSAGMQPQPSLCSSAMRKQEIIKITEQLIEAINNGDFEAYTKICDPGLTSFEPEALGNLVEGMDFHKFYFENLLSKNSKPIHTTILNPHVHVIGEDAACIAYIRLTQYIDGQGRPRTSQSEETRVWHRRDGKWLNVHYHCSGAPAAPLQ
inactive: erlotinib -0.003 | [1] -0.096 | [2] -0.047 | [3] -0.098 | [4] 0.054 | [5] 0.009 | [6] 0.055 | [7] 0.08 | [8] -0.02 | [9] 0.015 | IRAK-1-4 Inhibitor I -0.008 | ibrutinib 0.004 | [10] 0.181 | ralimetinib 0.118 | [11] 0.039 | [12] -0.016 | [13] 0.038 | pinometostat 0.067 | [14] -0.075 | [15] 0.063

CCNT1 (UniProt O60563)
active: [10] -0.603 | [12] -0.375
inactive: erlotinib -0.026 | [1] 0.036 | [2] -0.141 | [3] 0.047 | [4] -0.041 | [5] -0.05 | [6] -0.129 | [7] -0.084 | [8] -0.014 | [9] -0.059 | IRAK-1-4 Inhibitor I -0.004 | ibrutinib 0.001 | ralimetinib 0.054 | [11] 0.042 | [13] 0.105 | pinometostat 0.213 | [14] -0.003 | [15] -0.112

CNOT2 (UniProt Q9NZN8)
Sequence of UniProt Q9NZN8 (Q9NZN8 whole entry, looked up): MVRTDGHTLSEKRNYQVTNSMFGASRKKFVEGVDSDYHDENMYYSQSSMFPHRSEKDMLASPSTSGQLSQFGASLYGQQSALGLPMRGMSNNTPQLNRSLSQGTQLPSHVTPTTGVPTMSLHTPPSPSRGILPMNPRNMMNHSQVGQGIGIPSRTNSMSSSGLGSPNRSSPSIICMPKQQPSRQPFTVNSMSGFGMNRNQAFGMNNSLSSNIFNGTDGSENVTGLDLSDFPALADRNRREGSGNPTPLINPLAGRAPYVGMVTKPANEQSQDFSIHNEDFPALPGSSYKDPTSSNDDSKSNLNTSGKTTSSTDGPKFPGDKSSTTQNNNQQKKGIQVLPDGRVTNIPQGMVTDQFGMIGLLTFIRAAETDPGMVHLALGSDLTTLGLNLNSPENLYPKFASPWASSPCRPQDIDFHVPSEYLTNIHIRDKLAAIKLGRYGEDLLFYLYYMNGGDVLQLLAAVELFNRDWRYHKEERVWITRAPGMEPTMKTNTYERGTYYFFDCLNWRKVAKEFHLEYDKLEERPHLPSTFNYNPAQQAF
inactive: erlotinib 0.043 | [1] 0.059 | [2] 0.009 | [3] -0.024 | [4] 0.016 | [5] 0.045 | [6] -0.031 | [7] -0.042 | [8] -0.019 | [9] -0.034 | IRAK-1-4 Inhibitor I 0.112 | ibrutinib 0.013 | [10] -0.045 | ralimetinib -0.027 | [11] -0.038 | [12] -0.112 | [13] 0.013 | pinometostat 0.05 | [14] -0.005 | [15] 0.059

CDK16 isoform 2 (UniProt Q00536)
Sequence of UniProt Q00536 (Q00536 whole entry, looked up): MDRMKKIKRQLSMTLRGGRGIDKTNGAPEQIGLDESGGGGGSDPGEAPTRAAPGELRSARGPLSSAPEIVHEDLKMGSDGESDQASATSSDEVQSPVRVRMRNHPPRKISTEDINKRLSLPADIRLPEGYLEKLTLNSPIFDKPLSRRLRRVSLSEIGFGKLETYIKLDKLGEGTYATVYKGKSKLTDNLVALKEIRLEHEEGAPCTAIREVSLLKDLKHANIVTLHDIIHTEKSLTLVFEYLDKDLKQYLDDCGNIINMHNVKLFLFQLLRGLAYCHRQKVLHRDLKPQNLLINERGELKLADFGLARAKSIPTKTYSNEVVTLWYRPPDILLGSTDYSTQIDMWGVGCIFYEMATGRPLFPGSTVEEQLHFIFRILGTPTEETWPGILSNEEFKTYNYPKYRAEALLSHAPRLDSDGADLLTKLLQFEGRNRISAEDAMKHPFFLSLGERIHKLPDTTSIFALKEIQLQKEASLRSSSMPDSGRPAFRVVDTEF
inactive: erlotinib -0.072 | [1] -0.025 | [2] -0.023 | [3] -0.07 | [4] 0.043 | [5] -0.016 | [6] -0.024 | [7] 0.121 | [8] 0.139 | [9] -0.029 | IRAK-1-4 Inhibitor I -0.029 | ibrutinib -0.018 | ralimetinib 0.05 | [11] -0.031 | [12] 0.069 | [13] 0.059 | pinometostat 0.016 | [14] -0.03 | [15] 0.025
active: [10] 0.843

CCNB1 (UniProt P14635)
inactive: erlotinib 0.012 | [1] 0.013 | [2] 0.03 | [3] 0.044 | [4] 0.013 | [5] 0.006 | [6] -0.016 | [7] 0.002 | [8] -0.011 | [9] -0.018 | IRAK-1-4 Inhibitor I 0.035 | ibrutinib -0.024 | ralimetinib -0.016 | [11] -0.005 | [12] -0.014 | [13] 0.006 | pinometostat -0.018 | [14] -0.007 | [15] 0.007
active: [10] -0.221

C22orf39 (UniProt Q6P5X5)
Sequence of UniProt Q6P5X5 (Q6P5X5 whole entry, looked up): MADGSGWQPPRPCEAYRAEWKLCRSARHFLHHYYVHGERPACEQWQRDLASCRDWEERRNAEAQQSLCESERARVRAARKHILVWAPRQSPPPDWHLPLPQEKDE
inactive: erlotinib -0.256 | [1] -0.02 | [2] -0.018 | [3] 0.02 | [4] -0.014 | [5] 0.051 | [6] -0.023 | [7] -0.004 | [8] 0.037 | [9] 0.02 | IRAK-1-4 Inhibitor I 0.12 | ibrutinib 0.033 | [10] -0.069 | ralimetinib -0.104 | [11] 0.018 | [13] 0.126 | pinometostat 0.035 | [14] 0.014 | [15] 0.213
active: [12] -0.587

CHAC2 (UniProt Q8WUX2)
Sequence of UniProt Q8WUX2 (Q8WUX2 whole entry, looked up): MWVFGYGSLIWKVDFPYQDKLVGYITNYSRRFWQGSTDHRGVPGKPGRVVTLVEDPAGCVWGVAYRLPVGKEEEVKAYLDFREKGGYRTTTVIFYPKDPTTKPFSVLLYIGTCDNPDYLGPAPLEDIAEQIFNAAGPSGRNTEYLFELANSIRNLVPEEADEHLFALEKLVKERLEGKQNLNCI
inactive: erlotinib 0.025 | [1] -0.011 | [2] 0.001 | [3] -0.012 | [4] -0.003 | [5] -0.033 | [6] -0.018 | [7] 0.001 | [8] -0.025 | [9] 0.093 | IRAK-1-4 Inhibitor I 0.038 | ibrutinib -0.058 | [10] -0.009 | ralimetinib -0.021 | [11] 0.085 | [12] 0.03 | [13] 0 | pinometostat 0.01 | [14] -0.061 | [15] -0.036

CRTC1 isoform 2 (UniProt Q6UUV9)
Sequence of UniProt Q6UUV9 (Q6UUV9 whole entry, looked up): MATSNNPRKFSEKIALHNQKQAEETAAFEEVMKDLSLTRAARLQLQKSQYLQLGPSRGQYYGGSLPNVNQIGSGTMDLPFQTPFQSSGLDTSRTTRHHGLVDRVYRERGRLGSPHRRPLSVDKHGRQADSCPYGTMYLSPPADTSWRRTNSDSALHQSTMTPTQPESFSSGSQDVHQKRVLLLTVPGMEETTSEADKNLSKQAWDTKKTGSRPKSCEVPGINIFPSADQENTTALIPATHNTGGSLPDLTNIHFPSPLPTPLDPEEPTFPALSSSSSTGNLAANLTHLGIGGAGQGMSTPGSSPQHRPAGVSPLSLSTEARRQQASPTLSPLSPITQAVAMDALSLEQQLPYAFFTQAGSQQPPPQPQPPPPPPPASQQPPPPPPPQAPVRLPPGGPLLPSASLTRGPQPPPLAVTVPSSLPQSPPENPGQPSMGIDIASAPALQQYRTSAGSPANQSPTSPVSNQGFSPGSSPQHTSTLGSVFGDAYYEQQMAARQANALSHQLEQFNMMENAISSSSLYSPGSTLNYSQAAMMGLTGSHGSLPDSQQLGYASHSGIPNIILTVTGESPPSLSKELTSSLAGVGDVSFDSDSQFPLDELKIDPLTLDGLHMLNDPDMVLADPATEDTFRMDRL
inactive: erlotinib 0.007 | [1] 0.07 | [2] -0.228 | [3] 0.068 | [4] 0.185 | [5] -0.052 | [6] -0.229 | [7] -0.051 | [8] -0.053 | [9] 0.021 | IRAK-1-4 Inhibitor I 0.026 | ibrutinib -0.061 | [10] -0.023 | ralimetinib 0.025 | [11] -0.042 | [12] 0.112 | [13] -0.041 | pinometostat -0.024 | [15] 0.072

CAB39L (UniProt Q9H9S4)
Sequence of UniProt Q9H9S4 (Q9H9S4 whole entry, looked up): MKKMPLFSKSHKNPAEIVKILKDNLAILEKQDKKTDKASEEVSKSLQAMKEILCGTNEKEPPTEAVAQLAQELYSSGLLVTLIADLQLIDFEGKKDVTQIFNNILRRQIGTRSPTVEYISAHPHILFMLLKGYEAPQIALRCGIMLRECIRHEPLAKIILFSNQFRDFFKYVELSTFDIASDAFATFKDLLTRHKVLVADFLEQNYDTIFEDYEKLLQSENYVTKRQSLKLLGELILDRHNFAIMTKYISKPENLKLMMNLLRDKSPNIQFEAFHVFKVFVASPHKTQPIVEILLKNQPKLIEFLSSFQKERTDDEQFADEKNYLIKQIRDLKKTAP
inactive: erlotinib -0.026 | [1] -0.001 | [2] -0.088 | [3] 0.065 | [4] 0.042 | [5] 0.015 | [6] 0.007 | [7] -0.117 | [8] -0.068 | [9] -0.306 | IRAK-1-4 Inhibitor I 0.018 | ibrutinib 0.001 | [10] -0.126 | ralimetinib 0.057 | [11] -0.152 | [12] -0.024 | [13] 0.032 | pinometostat 0.102 | [15] -0.483
